Reference: PubChem BioAssay AID743467 (Broad Institute, 2014)
Some of the results follow. Inconclusive results are not listed. Activity calls are given as the source filed them.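 The calls were made as follows: active = compound lowering PGC-1a expression with fitted half-maximal concentration at most twice its top tested dose; inconclusive = flat curve with moderate opposite-direction effect, or poor fit; inactive = the rest.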

Assay: suppression of PGC-1a mRNA in primary hepatocytes, dose response, PGC-1a acetylation activator project, cell-based, primary mouse hepatocytes, RT-qPCR, cherry-pick (AID 743467);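 also: 0% = neutral control wells median and 100% = positive control wells median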
Conditions: PGC-1a mRNA qPCR, forskolin, top dose 26 µM, hits give high values; at 26 µM unless noted

Structure (SMILES)	max activity (PGC-1a expression decrease)
Cc1ccc(OCC(=O)NCCCNC(=O)c2cccnc2)cc1C	111% (inactive)
CCC(C)(C)n1nnnc1C(c1ccccc1OC)N1CCSCC1 (centres undefined)	74.7% (inactive)
CCOC(=O)c1c(NC(=O)CSc2cn(CC)c3ccccc23)sc2c1CCC2	60.3% (inactive)
O=C(NCCC1CCCCN1S(=O)(=O)c1cccs1)C(=O)Nc1ccc(F)cc1F (centres undefined)	63.6% (inactive)
Cc1cc(C(=O)NNS(=O)(=O)c2ccccc2C(F)(F)F)nn1C(C)(C)C	22.5% [at 0.0012 µM] (inactive)
COc1ccc(-n2nnnc2CNC(=O)c2ccc3ccccc3c2)cc1	86.6% [at 0.0038 µM] (inactive)
O=C(NCc1ccccc1)C(c1ccccc1)N(C(=O)c1csnn1)c1ccc(F)cc1 (centres undefined)	114% [at 8 µM] (inactive)
CCOC(=O)c1c(-c2ccc(C)cc2C)csc1NC(=O)CSc1nnnn1C	87% [at 8 µM] (inactive)
CCCCC(=O)Nc1ccc(C(=O)NCCCn2ccnc2)cc1	68.4% [at 0.011 µM] (inactive)
Cc1cc(C)c2c(-n3cccc3)c(C(=O)NNS(=O)(=O)c3ccc(F)cc3)sc2n1	82.5% [at 8 µM] (inactive)
COc1ccc(Nc2nnc(C)c3ccccc23)cc1	52.1% (inactive)
CCOc1ccccc1CN1CCN(C2CCC2)CC1CCO (centres undefined)	28.9% [at 8 µM] (inactive)
O=S(=O)(NCc1ccccc1Br)c1ccccc1Br	65.1% (inactive)
CC(C)CCNc1nc(N2CCCC2)c2c(c1C#N)CCN(C)C2	56.4% (inactive)
